Data reported in PubChem BioAssay (NCATS).
Inconclusive results are not listed. Where a call stands in place of a potency, no number is given. Active and inactive are the calls of the source. Unless noted, calls come from the whole dose curve.

Experiments:
[1] = qHTS for Inhibitors of the Functional Ribonucleoprotein Complex (vRNP) of Lassa (LASV) Arenavirus: Viability assay - alamar blue signal for LASV Primary Screen (AID 1347083; calls by dose curve; tested in HEK293 reporter line; note: nearly all actives have a fitted effect of over 80% in size; note: potency is the fitted concentration of half-maximal effect)
[2] = qHTS for Inhibitors of the Functional Ribonucleoprotein Complex (vRNP) of Lymphocytic Choriomeningitis Arenaviruses (LCMV): Viability assay - alamar blue signal for LCMV Primary Screen (AID 1347085; calls by dose curve; tested in HEK293 reporter line; note: nearly all actives have a fitted effect of over 80% in size; note: potency is the fitted concentration of half-maximal effect)
[3] = molecular target: Nucleoprotein (Lymphocytic choriomeningitis virus (strain Armstrong)) (UniProt P09992); assay: qHTS for Inhibitors of the Functional Ribonucleoprotein Complex (vRNP) of Lymphocytic Choriomeningitis Arenaviruses (LCMV): LCMV Primary Screen - GLuc reporter signal (AID 1347086); note: series mostly up to about 57 µM; nearly all actives have a fitted effect of over 70% in size
Chain of Nucleoprotein (Lymphocytic choriomeningitis virus (strain Armstrong)) (P09992 whole entry, looked up): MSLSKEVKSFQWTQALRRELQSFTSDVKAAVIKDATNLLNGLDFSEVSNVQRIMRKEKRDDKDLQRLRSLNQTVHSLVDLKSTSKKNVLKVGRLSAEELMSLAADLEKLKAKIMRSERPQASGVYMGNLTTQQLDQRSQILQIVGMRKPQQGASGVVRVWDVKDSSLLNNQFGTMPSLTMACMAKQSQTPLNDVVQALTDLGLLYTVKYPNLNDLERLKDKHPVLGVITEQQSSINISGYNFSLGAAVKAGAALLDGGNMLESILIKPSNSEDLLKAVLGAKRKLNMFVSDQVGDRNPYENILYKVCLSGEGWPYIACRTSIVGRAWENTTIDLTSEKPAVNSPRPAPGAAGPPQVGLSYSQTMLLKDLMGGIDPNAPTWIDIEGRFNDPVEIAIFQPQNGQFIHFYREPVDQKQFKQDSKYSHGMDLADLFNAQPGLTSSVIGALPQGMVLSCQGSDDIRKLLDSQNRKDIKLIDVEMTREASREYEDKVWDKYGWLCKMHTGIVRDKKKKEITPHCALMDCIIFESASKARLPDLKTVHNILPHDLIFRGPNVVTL

| SMILES | Potency [1] | Potency [2] | Potency [3] |
| --- | --- | --- | --- |
| S=c1nc[nH]c2nc[nH]c12 | 6110 nM (active) |  |  |
| CC(C)(C)C1CCC(CC2=C(O)c3ccccc3C(=O)C2=O)CC1 (stereo not drawn) | inactive | inactive |  |
| OCCOCCN1CCN(C2=Nc3ccccc3Sc3ccccc32)CC1 | inactive | inactive | inactive |
| CCCCCN(CCCOC)C(=O)C(CCC(=O)O)NC(=O)c1ccc(Cl)c(Cl)c1 (stereo not drawn) | inactive | inactive | inactive |
| CC(C)(CO)[C@@H](O)C(=O)NCCCO | inactive | inactive | inactive |
| O=C(O)c1cc(=O)[nH]c(=O)[nH]1 | inactive | inactive | inactive |
| CN1CCN2c3ncccc3Cc3ccccc3C2C1 (stereo not drawn) | inactive | inactive | inactive |
| CC(=O)NC[C@H]1CN(c2ccc(N3CCOCC3)c(F)c2)C(=O)O1 | inactive | inactive |  |
| CCC1=C(C)CN(C(=O)NCCc2ccc(S(=O)(=O)NC(=O)NC3CCC(C)CC3)cc2)C1=O (stereo not drawn) | inactive | inactive | inactive |
| CO[C@H]1C[C@@H]2CC[C@@H](C)[C@@](O)(O2)C(=O)C(=O)N2CCCC[C@@H]2C(=O)O[C@H]([C@@H](C)C[C@@H]2CC[C@H](O)[C@H](OC)C2)CC(=O)[C@H](C)C=C(C)[C@@H](O)[C@@H](OC)C(=O)[C@H](C)C[C@H](C)C=CC=CC=C1C | 2.7 nM (active) | 12.2 nM (active) |  |
| CCN1CCN(C(=O)N[C@@H](C(=O)N[C@@H]2C(=O)N3[C@@H]2SC(C)(C)[C@H]3C(=O)O)c2ccccc2)C(=O)C1=O | inactive | inactive | inactive |
| Cc1ccc(-c2ncc(Cl)cc2-c2ccc(S(C)(=O)=O)cc2)cn1 | inactive | inactive | inactive |
| O=C(Nc1cccc2c(=O)cc(-c3nn[nH]n3)oc12)c1ccc(OCCCCc2ccccc2)cc1 | 30600 nM (active) |  |  |
| O=C(O)[C@@H]1[C@H]2C[C@H]3c4[nH]c5ccccc5c4CCN3C[C@@H]2CC[C@@H]1O | inactive | inactive | inactive |
| Nc1nc2[nH]cc(CCc3ccc(C(=O)N[C@@H](CCC(=O)O)C(=O)O)cc3)c2c(=O)[nH]1 | inactive |  |  |
| CC(=O)Oc1ccc(C)cc1 | inactive | inactive | inactive |
| Cc1ncc([N+](=O)[O-])n1CC(C)O (stereo not drawn) | inactive | inactive |  |
| O=C(O)c1ccccc1-c1ccc(C(F)(F)F)cc1 | inactive |  |  |

| SMILES | Potency [1] | Potency [2] | Potency [3] |
| --- | --- | --- | --- |
| Cc1onc(-c2ccccc2)c1C(=O)N[C@@H]1C(=O)N2[C@@H](C(=O)O)C(C)(C)S[C@@H]12 | inactive |  |  |
| O=C1CC(c2ccc(Cl)cc2)CC(=O)N1 | inactive | inactive | inactive |
| O=c1[nH]c(=O)n([C@H]2C[C@H](O)[C@@H](CO)O2)cc1I | inactive | inactive | inactive |
| COc1ccc(CCN(C)CCCN2CCc3cc(OC)c(OC)cc3CC2=O)cc1OC | inactive | inactive | inactive |
| O=C(O)c1cc(O)c(O)c(O)c1 | inactive | inactive | inactive |
| COc1cc([C@@H]2c3cc4c(cc3[C@@H](O[C@@H]3O[C@@H]5CO[C@@H](c6cccs6)O[C@@H]5[C@H](O)[C@@H]3O)[C@H]3COC(=O)[C@H]23)OCO4)cc(OC)c1O | 1220 nM (active) | 1720 nM (active) |  |
| COc1cc2c3cc1Oc1cc(ccc1O)C[C@@H]1c4c(cc(OC)c(O)c4Oc4ccc(cc4)C[C@@H]3N(C)CC2)CC[N+]1(C)C | inactive | inactive | inactive |
| CCN1CCCC1CNC(=O)c1cc(S(=O)(=O)CC)c(N)cc1OC (stereo not drawn) | inactive | inactive | inactive |
| Cn1cc(S(C)=O)c(=O)c2ccc(F)cc21 (stereo not drawn) | inactive | inactive | inactive |
| CCOc1cc(OCC)c(C(=O)CCC(=O)O)cc1OCC | inactive | inactive | inactive |
| COc1cc(C(=O)N2CCOCC2)cc(OC)c1OC | inactive | inactive | inactive |
| CCCCCCCCCCCC(=O)[O][Sn]([CH2]CCC)([CH2]CCC)[O]C(=O)CCCCCCCCCCC | inactive | inactive | inactive |
| Nc1ccc(C(=O)Oc2ccccc2)c(O)c1 | inactive | inactive | inactive |
| CC(C(=O)O)c1ccc2c(c1)CC(=O)c1ccccc1S2 (stereo not drawn) | inactive |  |  |
| CCOC(=O)C1=C(C)NC(C)=C(C(=O)OC)C1c1cccc([N+](=O)[O-])c1 (stereo not drawn) | inactive | inactive | inactive |
| CC(C)(S)[C@@H](N)C(=O)O | inactive | inactive |  |
| COCCCOc1ccnc(CS(=O)c2nc3ccccc3[nH]2)c1C (stereo not drawn) | inactive |  |  |
| CN(C)CCN1CCN(c2cccc(Cl)c2)C1=O | inactive | inactive | inactive |
